# High-throughput results (PubChem)
# GAA spleen mod – inhibits or activates alpha-glucosidase in human spleen homogenate. human spleen homogenate, 4-MU-alpha-glucoside fluorescence. AID 2112. actives 0.006% (n = 240,000). P10253. Potency, µM (titrated, usually from 79.9 µM), for inactives: at the top dose activity change, negative = inhibition, actives largely listed as inhibitors;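 also: potency is read from the fitted curve at half-maximal effect; 0% = enzyme with vehicle and -100% = no enzyme basal signal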
#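 Human spleen homogenate (1 ug) with 4-methylumbelliferyl-alpha-D-glucopyranoside (1 mM final) in 50 mM citrate/phosphate pH 5.0, 0.01% Tween-20; 40 min at 37 C. Stopped at pH 10; 4-MU fluorescence Ex 365/Em 440 nm; AC50 by Hill fit.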
# GAA glycogen mod – GAA glycogen-cleavage inhibition or activation; P10253; recombinant GAA, glycogen substrate, Amplex Red glucose oxidase fluorescence; actives 0.38% (n = 300,000); Potency, µM (series often up to 76.4 µM), for the others: top-dose activity change, negative = inhibition, hits mostly inhibitors; AID 2100;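 also: potency is read from the fitted curve at half-maximal effect; 0% = full enzyme reaction and -100% = no-enzyme basal signal; the screen sought inhibitors and activators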
#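 Recombinant enzyme (4 nM final) with compounds titrated up to 77 uM and bovine liver glycogen (30 ug) in citrate pH 5.0, 0.01% Tween-20, 37 C 40 min. Released glucose detected by Amplex Red/glucose oxidase (Ex 573/Em 610); AC50 from Hill fits.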
# GAA inhib – inhibitors of human lysosomal alpha-glucosidase | purified human GAA, 4-MU-alpha-glucoside fluorescence | Potency, µM (series often up to 76.9 µM), for inactives: top-dose activity change, negative = inhibition, most hits filed as inhibitors | actives 0.005% (n = 200,000) | AID 1466;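 also: potency is read from the fitted curve at half-maximal effect; plate controls were uninhibited enzyme wells for no effect and no-enzyme background for full effect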
#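 Fluorescence at Ex 365/Em 440 nm from 4-methylumbelliferone reported enzyme activity after 20 min at room temperature. Reactions used 4 nM enzyme and 400 uM substrate at pH 5.0; curves fitted with the Hill equation.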
# aGal spleen mod – inhibitors or activators of human alpha-galactosidase in spleen homogenate. P06280. human spleen homogenate, 4MU-alpha-Gal fluorescence, 40 min. Potency, µM (highest dose often 80 µM), for inactives: at the highest dose activity change, negative = inhibition, most hits filed as inhibitors. actives 0.008% (n = 240,000);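 also: potency is read from the fitted curve at half-maximal effect; 0% = enzyme with vehicle and -100% = no enzyme basal signal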
# Target sequence (P06280 32-429 limits assumed): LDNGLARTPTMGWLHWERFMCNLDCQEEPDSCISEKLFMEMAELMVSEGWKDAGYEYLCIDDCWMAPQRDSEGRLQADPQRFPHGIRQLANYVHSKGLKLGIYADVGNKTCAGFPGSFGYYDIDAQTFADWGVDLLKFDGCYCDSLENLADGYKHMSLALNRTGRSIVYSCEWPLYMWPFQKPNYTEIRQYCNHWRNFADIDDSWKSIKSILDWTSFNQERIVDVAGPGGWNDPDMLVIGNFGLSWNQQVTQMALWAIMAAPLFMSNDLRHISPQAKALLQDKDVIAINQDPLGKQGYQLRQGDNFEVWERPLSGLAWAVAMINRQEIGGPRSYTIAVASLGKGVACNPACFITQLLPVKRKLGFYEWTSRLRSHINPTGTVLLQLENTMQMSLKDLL
#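 Spleen homogenate 1 ug + cpd (titration) + 4-MU-alpha-D-galactopyranoside 1 mM; 37C 40 min; 50 mM citrate/phosphate pH 5.0, 0.01% Tween-20; stop pH 10; fluorescence 365/440; AC50 via Hill.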
# N370S GC – inhibitors or activators of N370S glucocerebrosidase for Gaucher disease. P04062. N370S GC spleen homogenate, 4MU-glucoside fluorescence. Potency, µM (doses to about 59.4 µM), inactives show at the top dose activity change, negative = inhibition, usual class: inhibitors. actives 0.092% (n = 330,000). AID 2101;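 also: potency is read from the fitted curve at half-maximal effect; 0% = full enzyme activity and -100% = no enzyme basal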
# GLA inh pH 4.5 – blocks human alpha-galactosidase A at pH 4.5; P06280; activity change, negative = inhibition, % at 105 µM; AID 1467; purified enzyme, 4-MU-alpha-Gal fluorescence, pH 4.5; 230,000 tested, under 10 active;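 also: 0% = full activity with enzyme and -100% = basal without enzyme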
# * marks the source's active call; other numbers are inactive results; ? = inconclusive; nt = no result shown; ! = a repeat was not active; [ ] = another dose, or the depositor's remark. Most compounds without a hit are left out; they make up all but 0.43% or so of the library. Calls follow the shape of the dose curve; as a rule, active = well fitted curve in the direction sought with a large enough effect; inconclusive = small, poorly fitted or top-dose-only effect, or another doubt; inactive = no such curve, though single readings can be large; an effect the other way counts as inactive or inconclusive.
SMILES,GAA spleen mod,GAA glycogen mod,GAA inhib,aGal spleen mod,N370S GC,GLA inh pH 4.5
CSCC[C@H](NC(=O)[C@H](CO)NC(=O)[C@H](Cc1ccc(O)cc1)NC(=O)[C@@H](N)CO)C(=O)N[C@@H](CCC(=O)O)C(=O)N[C@@H](Cc1cnc[nH]1)C(=O)N[C@@H](Cc1ccccc1)C(=O)N[C@@H](CCCNC(=N)N)C(=O)N[C@@H](Cc1c[nH]c2ccccc12)C(=O)NCC(=O)N[C@@H](CCCCN)C(=O)N1CCC[C@H]1C(=O)N[C@H](C(=O)NCC(=O)N[C@@H](CCCCN)C(=O)N[C@@H](CCCCN)C(=O)N[C@@H](CCCNC(=N)N)C(=O)N[C@@H](CCCNC(=N)N)C(=O)N1CCC[C@H]1C(=O)N[C@H](C(=O)N[C@@H](CCCCN)C(=O)N[C@H](C(=O)N[C@@H](Cc1ccc(O)cc1)C(=O)N1CCC[C@H]1C(=O)N[C@@H](CC(N)=O)C(=O)NCC(=O)N[C@@H](C)C(=O)N[C@@H](CCC(=O)O)C(=O)N[C@@H](CC(=O)O)C(=O)N[C@@H](CCC(=O)O)C(=O)N[C@@H](CO)C(=O)N[C@@H](C)C(=O)N[C@@H](CCC(=O)O)C(=O)N[C@@H](C)C(=O)N[C@@H](Cc1ccccc1)C(=O)N1CCC[C@H]1C(=O)N[C@@H](CC(C)C)C(=O)N[C@@H](CCC(=O)O)C(=O)N[C@@H](Cc1ccccc1)C(=O)O)C(C)C)C(C)C)C(C)C,-14%,nt,nt,-6%,1%,nt
COc1ccc(N2C(=O)CC(Nc3ccc(C)cc3)C2=O)cc1 (centres undefined),-4%,-18%,1%,2%,15%,0
COc1ccc2[nH]cc(CCNS(=O)(=O)c3ccc(C)cc3)c2c1,2%,-4%,nt,6%,-3%,-5
CCOc1ccc(NC(=O)CSc2nnc3c(C)cc4ccccc4n23)cc1,nt,-2%[76.3 µM],nt,nt,nt,nt
CCOC(=O)CCCCC(=O)c1[nH]c(=O)[nH]c1CSc1nc(-c2ccccc2)c(C#N)c(=O)[nH]1,-22%,35µM*,?,0%,3%,-4
CC(=O)c1nn(-c2ccc(Cl)cc2)c(=O)[nH]c1=O,nt,-3%,nt,nt,-4%,nt
CC(=O)c1ccc(N2CCN(C(=O)CCC(=O)c3cccs3)CC2)cc1,0%,6%,1%,10%,4%,1
O=c1cc(-c2ccccc2)oc2cc(O)c(O)c(O)c12,9%,nt,nt,11%,?,-14
COc1ccc(-c2nc(C#N)c(NCC3CCCO3)o2)cc1 (centres undefined),-16%,28µM*,-8%,-18%,0%,1
C/C(CC(=O)Nc1ccc(Cl)cc1Cl)=N\NC(N)=S,-4%,22µM*,-5%,-1%,10%,7
CCOc1ccc(-c2nc(SCC(=O)NC3CCCC3)c(-c3ccccc3)[nH]2)cc1OC,nt,-6%[76.3 µM],nt,nt,nt,nt
CCOC(=O)C1CCCN(c2nc3ccccc3nc2C(C#N)C(=O)OCC)C1 (centres undefined),-3%,-2%,0%,-8%,8%,1
CC(=O)Nc1ccc(Nc2nc3c(S(=O)(=O)c4cccc(Cl)c4)nnn3c3ccsc23)cc1,nt,15%[76.3 µM],nt,nt,nt,nt
COc1ccc(/C=N/Nc2cc(C)nc(N3CCOCC3)n2)c(OC)c1,1%,-21%,nt,6%,-4%,-5
CCOC(=O)CCN1C(=O)[C@H]2[C@H]3[C@H](O)[C@H](O)C/C(=N/OCc4ccccc4)[C@H]3CC[C@@H]2C1=O,-4%[17.4 µM],nt,nt,-5%[17.5 µM],-18%[12.8 µM],nt
O=C(NNc1cccc(Cl)n1)c1c(F)cccc1F,nt,?,-4%,1%,6%,15
CSc1ccc2c(c1)[C@H](N1CCN(C)CC1)Cc1ccccc1S2,6%,nt,nt,8%,13µM*,-9
Oc1ccc(C2Nc3cccc4cccc(c34)N2)c(O)c1,-5%,20µM*,3%,8%,-4%,-25
S=C(NCc1ccncc1)Nc1ccc(Br)cc1,nt,-6%[76.3 µM],nt,nt,18µM*,nt
COc1ccc(NC(=O)NNC(=O)C(O)(c2ccccc2)c2ccccc2)cc1,nt,-7%[76.3 µM],nt,nt,-1%,nt
C[C@H]1C=CC(=O)C[C@H]1c1c(F)cccc1Cl,-4%,nt,nt,9%,2%,nt
COc1ccccc1N1CCN(/N=C/c2ccc(O)c(O)c2)CC1,-5%,2.8µM*,10%,-7%,-16%,7
CC(C)(C)NC(=S)Nc1ccc(Nc2ccccc2)cc1,?,14µM*,-8%,0%,16%,-7
Cc1ccc2oc(=O)c(/C=C(\O)c3ccco3)nc2c1,3%,?,nt,-2%,-17%,-8
c1ccc(-c2ccc(N3CCCC4(CCNCC4)C3)cc2)cc1,-3%,nt,nt,-3%,16µM*,nt
SMILES,GAA spleen mod,GAA glycogen mod,GAA inhib,aGal spleen mod,N370S GC,GLA inh pH 4.5
OCC1CCCN(C(=S)Nc2ccc(OC(F)F)cc2)C1 (centres undefined),-7%,12%,3%,2%,-3%,-1
Cc1ccc(N/C=C/C(=O)c2ccco2)c(O)c1,6%,8.9µM*,nt,1%,-2%,0
O=c1[nH][nH]c(C(F)(F)F)c1C=Nc1ccccc1,-4%,4%,2%,-11%,5%,5
CCOC(=O)/C(=N\Nc1ccc(OC)cc1)c1csc(Nc2ccccc2)n1,-6%,25µM*,-3%,0%,nt,0
O=C1CC(Nc2ccc(N3CCOCC3)cc2)C(=O)N1C1CCCCC1 (centres undefined),-1%,13µM*,0%,9%,-4%,1
Cc1cc(Nc2c(C)n(C)n(-c3ccccc3)c2=O)n2c(nc3ccccc32)c1C#N,-1%,14µM*,-9%,1%,-12%,-13
Cc1ccc2oc(=O)c(/C=C(\O)C(C)(C)C)nc2c1,1%,6.3µM*,-7%,10%,10%,-3
COC(=O)c1[nH]c2cc(OC)c(OC)cc2c1NC(=O)Oc1ccccc1,-3%,35µM*,?,4%,-6%,-2
NC(=O)C(=CNc1nc(-c2ccc(Cl)c(Cl)c2)cs1)C(N)=O,-3%,7.1µM*,nt,7%,-19%,0
COC(=O)[C@@H](NC(=O)N1CCc2nc(COc3ccccc3)c3c(c2C1)CO[C@@H](C)C3)C(C)C,-10%[17.4 µM],nt,nt,9%[17.5 µM],-17%[12.8 µM],-10
Oc1cc2c(cc1O)[C@@H](c1ccccc1)CNCC2,4%,1.8µM*,3%[15.4 µM],4%,13%,7
Cc1ccc(-c2nc(C#N)c(NCC3CCCO3)o2)cc1 (centres undefined),5%,?,14%,10%,-1%,5
CCc1c(C)c(C#N)c2nc3ccccc3n2c1Nc1c(C)n(C)n(-c2ccccc2)c1=O,3%,25µM*,4%,0%,10%,-6
O=C(CN1CC(=O)Oc2ccccc21)NCc1ccco1,-5%,7µM*,-7%,-13%,12%,-3
O=C(O)COc1ccc(/C=N/n2c(COc3ccccc3)nc3ccccc3c2=O)cc1,-3%,16%,0%,-1%,0%,-8
CCCN(C(=O)c1cc(S(=O)(=O)N2CCc3ccccc32)cn1C)c1ccc(OCC)cc1,nt,14%[76.3 µM],nt,nt,nt,nt
COc1ccc(NC(=O)NS(=O)(=O)c2ccc(C)cc2)c(OC)c1,10%,25µM*,0%,5%,12%,5
CCCC[C@@H](C)/C=C(C)/C=C(\C)C(=O)NC1=C[C@@](O)(/C=C/C=C/C=C/C(=O)NC2=C(O)CCC2=O)[C@@H]2O[C@@H]2C1=O,1%,nt,nt,1%,0%,nt
Cc1ccc(Nc2c(-c3ccc(C)o3)nc3cnccn23)cc1,5%,-17%,-2%,3%,0%,-2
CCOC(=O)c1c(C)[nH]c(C(=O)OCC(=O)Nc2sccc2C(N)=O)c1C,nt,nt,nt,nt,-11%,nt
Cc1ccc2[nH]c(C)c(/C=N/Nc3nc4ccccc4s3)c2c1,-13%,16µM*,-1%,-4%,15%[12.8 µM],1
COC(=O)CNc1c(-c2ccccc2)nc2ccc(Br)cn12,-7%,?,-8%,-17%,11µM*,-2
CCOc1cccc(CNc2ccc(O)cc2)c1OCc1ccccc1Cl,-2%,6.3µM*,-1%,5%,8%,-3
